From PubChem BioAssay (NCATS)
Results filed as inconclusive are left out. A number with no mark means an inactive call. The source made the active and inactive calls. Calls come from the whole dose curve; as a rule, active = well fitted cell-killing curve with a large enough effect; inconclusive = small, poorly fitted or top-dose-only effect, or effect the other way; inactive = no such curve, though single readings can be large or run the other way.

assay: Viability qHTS for spleen associated tyrosine kinase inhibitor (SYKi) drug resistant MV4-11 cells (AID 1963824); settings: SYKi-resistant MV4-11 viability, CellTiter-Glo, 72 h; series mostly up to 45 µM; viability, % of control: at the top concentration; note: nearly all actives have a fitted effect of over 35% in size
Method in brief: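 SYK-inhibitor-resistant MV4-11 AML cells were seeded at 500 per well onto compound and cultured 72 hours (37 °C, 5% CO2). CellTiter-Glo was then added, and after 10 min at room temperature, luminescence gave viability.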
Potency is the fitted concentration of half-maximal effect.

Question: With `CC1CCC2C(=CCC(O)C2(C)C)C1(C)Cc1c(O)cc(CO)c(C=O)c1O` (configuration not stated) as the compound, how does the Potency read?
Answer: 7.18 µM (active)

Question: Which Potency does the source give for `CN1CCC(c2cn(C)c3ccc(OS(=O)(=O)c4c(F)cccc4F)cc23)CC1` here?
Answer: 14.6 µM (active)

Question: For `CNc1cc2[nH]c(=O)n(-c3ccc(NC(=O)NS(=O)(=O)c4ccc(Cl)s4)cc3)c(=O)c2cc1F`, which “viability, % of control” value is on record?
Answer: 83.1%

Question: With `COC(=O)C[C@@H]1C(C(=O)O)=CO[C@@H](O[C@@H]2O[C@H](CO)[C@@H](O)[C@H](O)[C@H]2O)/C1=C\COC(=O)/C=C/c1ccc(O)c(OC)c1` as the compound, how does the “viability, % of control” value read?
Answer: 91.8% [at 17.3 µM]

Question: For `FC(F)(F)c1ccc(/C=C/c2nc(COc3ccc(CCCCn4ccnn4)cc3)co2)cc1`, which Potency is on record?
Answer: 0.0263 µM (active)

Question: With `N#Cc1ccc(Cn2cncc2CN2CCN(c3cccc(Cl)c3)C(=O)C2)cc1` as the compound, how does the Potency read?
Answer: 2.95 µM (active)

Question: With `CNc1cc(OC)c(C(=O)N[C@@H]2CCN(Cc3ccccc3)[C@@H]2C)cc1Cl` as the compound, how does the Potency read?
Answer: 14.6 µM (active)

Question: For `CC[C@]1(O)C[C@H]2CN(CCC3C(=Nc4ccccc43)[C@@](C(=O)OC)(c3cc4c(cc3OC)N(C)[C@H]3[C@@](O)(C(N)=O)[C@H](O)[C@]5(CC)C=CCN6CC[C@]43[C@@H]65)C2)C1` (some centres not stated), which Potency is on record?
Answer: 0.0366 µM (active)

Question: For `CC(C)C[C@H](CC(=O)NO)C(=O)N[C@H](C(=O)N[C@@H](C)C(=O)NCCN)C(C)(C)C`, which viability, % of control is on record?
Answer: 90.6% [at 9.25 µM]

Question: With `Cc1cc(F)c(Nc2ncnc3cc(OCc4ccccc4)ccc23)cc1O` as the compound, how does the Potency read?
Answer: 14.6 µM (active)

Question: With `CC(C)(O)/C=C/C(=O)[C@](C)(O)[C@H]1[C@H](O)C[C@@]2(C)[C@@H]3CC=C4[C@@H](C=C(O[C@@H]5O[C@H](CO)[C@@H](O)[C@H](O)[C@H]5O)C(=O)C4(C)C)[C@]3(C)C(=O)C[C@]12C` as the compound, how does the “viability, % of control” value read?
Answer: 72% [at 17.3 µM]

Question: Which Potency does the source give for `C[C@@H]1C[C@@H]([C@@H](O)C(C)(C)O)O[C@H]2C[C@@]3(C)C(=C12)C[C@H](O)[C@H]1[C@@]2(C)CCC(=O)C(C)(C)C2CC[C@@]13C` (some centres not stated) here?
Answer: 1.26 µM (active)

Question: Which “viability, % of control” value does the source give for `C[C@@H]1C(=O)O[C@H]2[C@H]1CC[C@@]1(C)C(=O)C=C[C@@](C)(O)[C@H]21` here?
Answer: 102%

Question: With `COc1cc2c(cc1OC)[C@@H]1[C@H](O)[C@@H](OC)C=C3CCN(C2)[C@H]31` as the compound, how does the Potency read?
Answer: 1.8 µM (active)

Question: With `C=CC(C)(O)C(O)CC1C(C)(O)C(O)C(O)C2C(C)(C)CCCC21C` (configuration not stated) as the compound, how does the “viability, % of control” value read?
Answer: 77.7%

Question: Which Potency does the source give for `COc1cccc(N2CCN(C3=Nc4c(F)cccc4[C@H](CC(=O)O)N3c3cc(C(F)(F)F)ccc3OC)CC2)c1` here?
Answer: 18.4 µM (active)

Question: Which “viability, % of control” value does the source give for `C=C[C@H]1[C@H](O[C@@H]2O[C@H](CO)[C@@H](O)[C@H](O)[C@H]2O)OC=C(C(=O)OC)[C@H]1C[C@@H]1N[C@H](C(=O)O)Cc2c1[nH]c1ccccc21` here?
Answer: 89.5% [at 17.3 µM]

Question: With `O=Nc1c(-c2c(O)[nH]c3ccc(F)cc23)[nH]c2ccccc12` as the compound, how does the Potency read?
Answer: 0.058 µM (active)

Question: With `CC(C)(C)c1ccc(C(=O)Nc2cc(Cl)c(Br)cc2C(=O)O)cc1` as the compound, how does the Potency read?
Answer: 16.4 µM (active)

Question: Which Potency does the source give for `CC(=O)c1ccc2c(c1)N(CCCN(C)C)c1ccccc1S2` here?
Answer: 11.9 µM (active)

Question: With `CC(=O)OC1C(OC(=O)c2ccccc2)C2C(C)(C)CCC(OC(C)=O)C2(C)C23CCC(C)(C2)C(=O)CC13` (configuration not stated) as the compound, how does the Potency read?
Answer: 10 µM (active)

Question: With `C/C=C(\C)C(=O)OCC1OC(OCC2OC(OC3(CO)OC(CO)C(O)C3O)C(O)C(O)C2O)C(O)C(O)C1O` (configuration not stated) as the compound, how does the “viability, % of control” value read?
Answer: 90.8% [at 17.3 µM]

Question: With `O=C(Nc1ccn(Cc2ccc(O)cc2C(F)(F)F)n1)c1c(F)cccc1F` as the compound, how does the Potency read?
Answer: 13 µM (active)

Question: Which Potency does the source give for `CC(C)[C@@H](c1ccc(C(F)(F)F)cc1CN(Cc1cc(C(F)(F)F)cc(C(F)(F)F)c1)c1nnn(C)n1)N1CCC(C(=O)O)CC1` here?
Answer: 20.6 µM (active)

Question: Which Potency does the source give for `COC(=O)C1C(c2ccc(O)cc2)C(C(=O)OC)C1c1ccc(O)cc1` (configuration not stated) here?
Answer: 10.1 µM (active)

Question: Which “viability, % of control” value does the source give for `COc1ccc(N2CCN(C(=O)c3cc4c(s3)-c3ccccc3S(=O)(=O)C4)CC2)cc1` here?
Answer: 72.4%

Question: Which “viability, % of control” value does the source give for `COc1ccccc1Oc1c(NS(=O)(=O)c2ccc(C)cn2)nc(-c2ccncc2)nc1OC` here?
Answer: 79.1%

Question: For `CC(C)[C@H]1CCC(CO)=C[C@@H]1/C=C(\CO)C(=O)O`, which “viability, % of control” value is on record?
Answer: 79%

Question: With `COc1cccc(CN(C(=O)CC(C)(C)C)[C@H]2C[C@H](C(=O)N3CCNCC3)N(Cc3ccc4c(c3)OCO4)C2)c1` as the compound, how does the Potency read?
Answer: 16.4 µM (active)

Question: With `COc1cc2nc(N3CCCC3)nc(NCCCCCN3CCCC3)c2cc1OC` as the compound, how does the Potency read?
Answer: 2.59 µM (active)

Question: With `C/C=C(\C)C(=O)OCC1OC(OC2OC(CO)C(O)C(O)C2O)C(O)C(O)C1O` (configuration not stated) as the compound, how does the “viability, % of control” value read?
Answer: 99.4% [at 17.3 µM]

Question: Which “viability, % of control” value does the source give for `CC1CC(O)C2(OC1=O)OC1C(O)C3C4CCC5CC(OC6OC(CO)C(O)C(O)C6OC6OC(C)C(O)C(O)C6O)CCC5(C)C4CCC3(C)C1C2C` (configuration not stated) here?
Answer: 80.7% [at 17.3 µM]
